Measured values taken from the supplement of paper PMC6555819.

Key:
Experiment in all cases: PBM binding z-score (relative to random genomic background probes); higher = stronger binding; sequences stand for … in GC…GCGATTGACAGCGTAGAATGAAGG
[1] = system: FXR:RXRa (NR concentration 270 nM, RXRa partner concentration 90 nM)
Procedure, shortened: (§1)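 Antibodies against each partner of ligand-free nuclear receptor dimers (one per run) detected binding on custom Agilent 4×180K protein-binding microarrays after 1 h incubation. The double-stranded probes had 34-nt variable regions carrying direct-repeat seeds, single-nucleotide variants, half-site ablations and random human genomic background sequences. Binding z-scores, from regression-normalized fluorescence, use the random background probes as reference.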

[2] = system: LXRa:RXRa (NR concentration 270 nM, RXRa partner concentration 90 nM)
Procedure, shortened: as §1

[3] = system: LXRa homodimer (NR concentration 270 nM)
Procedure, shortened: as §1

[4] = system: LXRb:RXRa (NR concentration 270 nM, RXRa partner concentration 90 nM)
Procedure, shortened: as §1

[5] = system: LXRb homodimer (NR concentration 270 nM)
Procedure, shortened: as §1

[6] = system: PPARa:RXRa (NR concentration 270 nM, RXRa partner concentration 90 nM)
Procedure, shortened: as §1

[7] = system: PPARg:RXRa (NR concentration 180 nM, RXRa partner concentration 90 nM)
Procedure, shortened: as §1

[8] = system: PPARg:RXRa 270nM:90nM, anti-RXR (NR concentration 270 nM, RXRa partner concentration 90 nM)
Procedure, shortened: as §1

[9] = system: PPARg:RXRa 30nM:10nM, anti-RXR (NR concentration 30 nM, RXRa partner concentration 10 nM)
Procedure, shortened: as §1

[10] = system: PPARg:RXRa 90nM:30nM, anti-RXR (NR concentration 90 nM, RXRa partner concentration 30 nM)
Procedure, shortened: as §1

[11] = system: PPARg:RXRa DBDmut IVT, anti-RXR (DBD mutation: RXRa K156A/R161A, NR concentration 270 nM, RXRa partner concentration 90 nM)
Procedure, shortened: as §1

[12] = system: PPARg:RXRa IVT, anti-PPARg (NR concentration 270 nM, RXRa partner concentration 90 nM)
Procedure, shortened: as §1

[13] = system: PPARg DBDmut:RXRa IVT, anti-PPARg (DBD mutation: PPARg1 K132A/R137A, NR concentration 270 nM, RXRa partner concentration 90 nM)
Procedure, shortened: as §1

[14] = system: PPARg DBDmut IVT, anti-PPARg (DBD mutation: PPARg1 K132A/R137A, NR concentration 270 nM)
Procedure, shortened: as §1

[15] = system: PPARg homodimer (NR concentration 180 nM)
Procedure, shortened: as §1

[16] = system: PXR:RXRa (NR concentration 270 nM, RXRa partner concentration 90 nM)
Procedure, shortened: as §1

[17] = system: PXR homodimer (NR concentration 270 nM)
Procedure, shortened: as §1

[18] = system: RARa:RXR (NR concentration 270 nM, RXRa partner concentration 90 nM)
Procedure, shortened: as §1

[19] = system: RARa homodimer (NR concentration 270 nM)
Procedure, shortened: as §1

[20] = system: RARb:RXRa (NR concentration 270 nM, RXRa partner concentration 90 nM)
Procedure, shortened: as §1

| Sequence | PBM binding z-score [1] | PBM binding z-score [2] | PBM binding z-score [3] | PBM binding z-score [4] | PBM binding z-score [5] | PBM binding z-score [6] | PBM binding z-score [7] | PBM binding z-score [8] | PBM binding z-score [9] | PBM binding z-score [10] | PBM binding z-score [11] | PBM binding z-score [12] | PBM binding z-score [13] | PBM binding z-score [14] | PBM binding z-score [15] | PBM binding z-score [16] | PBM binding z-score [17] | PBM binding z-score [18] | PBM binding z-score [19] | PBM binding z-score [20] |
| --- | --- | --- | --- | --- | --- | --- | --- | --- | --- | --- | --- | --- | --- | --- | --- | --- | --- | --- | --- | --- |
| TTACCAAGGTGAGCTGAGGTCTTTGATCCAACTC | -0.159 | 0.0694 | -0.392 | -0.341 | -1.02 | 0.662 | -0.133 | 0.0949 | -0.176 | -0.0349 | 0.776 | 1.72 | -0.073 | -0.0335 | -0.466 | 2 | -0.613 | 2.56 | -0.713 | 1.17 |
| GCAGACAGGTGAAACGCAGGTAACTTAGGGTGGC | 0.0644 | -0.18 | -0.522 | -0.226 | -1.05 | 0.666 | 0.771 | 0.226 | -0.508 | -0.022 | 1.09 | 0.626 | -0.0838 | -0.922 | -0.576 | -0.333 | -0.519 | 0.279 | -0.246 | 0.798 |
| CCTTACGGGTCACAGACAGGTTATAGCATTTGGA | 5.55 | 4.19 | 0.611 | 3.84 | 0.0624 | 5.36 | 5.74 | 5.16 | 2.14 | 3.99 | 3.72 | 4.63 | 1.16 | 0.89 | 2.76 | 3.87 | 0.387 | 4.91 | 0.967 | 4.01 |
| CCCTACGGGTCACGAGGTTATAGCACGACGAGCG | 6.43 | 4.68 | 0.337 | 4.01 | -0.522 | 5.71 | 6.58 | 6.23 | 2.52 | 4.88 | 2.05 | 4.19 | 0.401 | 0.144 | 2.51 | 4.57 | 0.609 | 5.9 | 1.28 | 4.36 |
| CCTTACGGGTCACGACGTTATAGCACGACGAGCG | 6.55 | 4.13 | 0.322 | 3.66 | 0.374 | 5.69 | 6.15 | 5.93 | 2.65 | 4.97 | 3.85 | 4.92 | 0.866 | 0.177 | 1.83 | 3.57 | 0.0826 | 4.61 | 1.39 | 4.34 |
| CCTACTGGGCCAAGTTCATTGATCAGTCAAAGCA | 0.51 | 0.916 | 0.751 | 0.634 | -0.712 | 1.83 | 1.24 | 2.02 | 0.309 | 1.6 | 3.93 | 3.54 | 0.0503 | -0.432 | 1.19 | 2.85 | 3.64 | 0.935 | 0.262 | 1.88 |
| ACTCGGAGGACACAGGTCAGAGCTACGCCAGTGA | 1.4 | 1.18 | 0.294 | 0.96 | -0.518 | 2.18 | 2.85 | 3.06 | 1.09 | 2.71 | 0.556 | 1.45 | -0.673 | 0.431 | 1.35 | 1.09 | -0.155 | 1.8 | 0.347 | 2.89 |
| TCTATTAGTTGATTCGGGCAACCGAAACAGCGGA | 0.597 | 0.339 | 0.411 | 0.655 | 0.739 | 0.742 | -0.102 | 1.84 | 3.9 | 2.85 | 1.91 | 0.598 | 0.957 | 0.979 | 0.106 | 0.3 | 0.223 | 0.414 | 0.742 | 0.671 |
| CCAGACAGGTGAGAAGGTAACTCTGCCTCGATTA | 0.00014 | 0.0948 | -0.229 | 0.114 | -0.103 | 0.793 | 0.466 | 0.906 | -0.293 | 0.346 | 1.34 | 0.644 | -0.0545 | -0.239 | 0.832 | 0.051 | 0.394 | 0.441 | -0.197 | 0.638 |
| GGAACGAGGGCAAACTTGATAGCATCTGTCGACG | 1.14 | 0.523 | -0.0239 | 0.598 | -0.25 | 2.18 | 1.54 | 1.87 | 0.362 | 1.16 | 4.42 | 3.21 | 0.0378 | -0.343 | 0.366 | 0.618 | 0.169 | 0.525 | -0.264 | 2.16 |
